Among the data in PubChem BioAssay (Tox21) are Potency values, retold here.

Active and inactive are the calls of the source. Entries that show only a call come without a potency. Calls come from the whole dose curve; as a rule, active = well fitted curve in the direction sought with a large enough effect in the repeat runs; inconclusive = weak or mixed curves; inactive = flat fitted curve, though single readings scatter.

A short description of the experiment: qHTS assay to test for compound auto fluorescence at 590 nm (red) in HEK293 cells (AID 720679). As to conditions: red autofluorescence 540/590 nm; series mostly up to 46 µM. Summed up: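 Intensity at 540nm excitation and 590nm emission is reported as Rose Bengal sodium-equivalent autofluorescence. Measurements followed overnight exposure (37C, 5% CO2) of HEK293 cells, 2,000 per well, to 23 nL compound.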
Turning to `Cc1cc(O)c2c(c1)O[C@@]1(C)CC[C@H]3C(C)(C)CCCC34CO[C@@H]2[C@H]41` (some centres undefined), the Potency entry was “inactive”.

With `COc1ccc(C2NC(=S)N3C(c4ccc(OC)c(OC)c4)NC(=S)N23)cc1OC` (centres undefined), the Potency result is “inactive”.

Regarding `CC(CN(C)C)CN1c2ccccc2Sc2ccc(C(F)(F)F)cc21` (centres undefined), the Potency entry is “inactive”.

On to `C[C@@H]1CCC2[C@@H](C)[C@@H](O)O[C@@H]3O[C@@]4(C)CC[C@@H]1[C@@]23OO4` (some centres undefined), for which the Potency result was “inactive”.

In the case of `CCc1ccc2c(c1)N(CC(C)CN(C)C)c1ccccc1S2` (centres undefined), the Potency entry is “inactive”.

`CCCCCCCCCCCCCCCCCC[N+](C)(C)CCC[Si](OC)(OC)OC`: the Potency entry was “inactive”.

Consider `CCOC(=O)[C@H](CS)NCCN[C@@H](CS)C(=O)OCC`, for which the Potency entry was “inactive”.

In the case of `CC1(C)S[C@@H]2[C@H](NC(=O)[C@H](NC(=O)N3CCN(S(C)(=O)=O)C3=O)c3ccccc3)C(=O)N2[C@H]1C(=O)O`, the Potency result was “inactive”.

On to `Cn1c(O)c(N=NC(N)=S)c2ccccc21`, for which the Potency entry was “inactive”.

`CC1=C[C@H](O)CC(C)(C)[C@H]1/C=C/C(C)=C/C=C/C(C)=C/C=C/C=C(C)/C=C/C=C(C)/C=C/C1=C(C)C[C@@H](O)CC1(C)C`: the Potency entry was “inactive”.

With `NCCC(=O)[N-][C@@H](Cc1cnc[nH]1)C(=O)O.[Zn]`, the Potency result is “inactive”.

On to `C#C[C@]1(O)CC[C@H]2[C@@H]3CCC4=CCCC[C@@H]4[C@H]3C(=C)C[C@@]21CC`, for which the Potency entry was “inactive”.

On to `C=C1C(=C/C=C2\CCC[C@]3(C)[C@@H]([C@H](C)/C=C/[C@H](C)C(C)C)CC[C@@H]23)C[C@@H](O)C[C@@H]1O`, for which the Potency result is “inactive”.

Consider `CC(=O)[C@@]1(O)CC[C@H]2[C@@H]3C=C(Cl)C4=CC(=O)CC[C@]4(C)[C@H]3CC[C@@]21C`, for which the Potency result is “inactive”.
